The results in this text go back to PubChem BioAssay (NCATS).

Assay [1] addresses Androgen receptor (Homo sapiens) (UniProt P10275). Nature of the assay: qHTS assay for small molecule agonists of androgen receptor signaling (AID 588515; active means well fitted curve in the direction sought with a large enough effect in the signal ratio, with a control signal flat; the % refers to the signal ratio; further: on the % scale 0 is the no-effect control and ±100 the full control effect). The settings on record: AR-UAS-bla HEK293, beta-lactamase ratio, agonist 16 h; activation: stronger effect = higher value. The method in brief:
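Stimulation of an AR-responsive β-lactamase reporter in GripTite HEK293 cells was measured after 16 h compound exposure at 37 °C, via CCF4 fluorescence after 2 h RT. EC50 from Hill fits, normalized to R1881 at 30 nM.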

Assay [2] addresses Bile acid receptor (Homo sapiens) (UniProt Q96RI1). Nature of the assay: qHTS assay for small molecule antagonists of farnesoid X receptor signaling (AID 588526). Further: on the % scale 0 is the no-effect control and ±100 the full control effect. Summed up:
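Beta-lactamase reporter antagonist mode: HEK293T FXR-UAS-bla cells, titrated compound, CDCA stimulation, 16 h 37 C, CCF4 dye 2 h RT. Data normalized to CDCA 50 uM and DMSO; Hill-fit IC50.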
(In general: Quantitative high-throughput screening tests each substance at several concentrations.)

Assay [3] concerns the target Vitamin D3 receptor (Homo sapiens) (UniProt P11473). Nature of the assay: qHTS assay for small molecule agonists of vitamin D receptor signaling (AID 588543).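 Further: 0% = DMSO basal and 100% = reference agonist control.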 The method in brief: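 Agonist-mode beta-lactamase reporter: HEK293T VDR-UAS-bla cells in charcoal-stripped 2% FBS, compound series 16 h 37 C, CCF4 2 h RT. EC50 from Hill fit, scaled against DMSO and 50 nM calcitriol control.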

Assay [4] concerns the target Thyroid hormone receptor beta (Homo sapiens) (UniProt P10828). Nature of the assay: qHTS assay for small molecule antagonists of thyroid hormone receptor beta signaling (AID 588547; active means well fitted inhibition curve with a large enough effect in the signal ratio, with a control signal flat, not every such curve was filed as active; the % refers to the signal ratio;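 further: cells stimulated with 0.4 nM T3 agonist during compound exposure; series mostly up to about 77 µM; on the % scale 0 is the no-effect control and ±100 the full control effect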). To be noted: TR-UAS-bla HEK293, beta-lactamase ratio, antagonist mode, 18 h. Summed up: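 Inhibition of T3-driven (0.4nM final) beta-lactamase reporter activity was measured over 0.59 nM to 92 uM compound after 18 h at 37 C. The cells were GripTite HEK293 TR-UAS-bla in charcoal/dextran-stripped serum, with CCF4 ratio read-out and IC50 from Hill fits.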

Assay [5] is described as follows: qHTS assay for small molecule agonists of the antioxidant response element (ARE) signaling pathway (AID 651741; active means well fitted activation curve with a large enough effect in the signal ratio; the % refers to the signal ratio; further: potency means the concentration at half of the fitted maximal effect; on activation: % of control where 0% means no effect). Summed up:
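Beta-lactamase reporter under ARE control in HepG2 cells, 2,000 per well, was induced by 16 h compound treatment at 37 C. Read-out was fluorescence from LiveBLAzer B/G FRET substrate after 2 h at room temperature.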

Assay [6] in a line: qHTS assay for small molecule activators of the p53 signaling pathway (AID 651743; active means well fitted activation curve with a large enough effect in the signal ratio, not every such curve was filed as active; the % refers to the signal ratio; further: series mostly up to about 92 µM; % of control where 0% means no effect). To be noted: HCT-116 p53RE-bla, beta-lactamase FRET ratio, 16 h; activation: stronger effect = higher value. Summed up: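 After 16 hours compound treatment at 37 C, HCT-116 cells stably expressing p53RE-driven beta-lactamase were loaded with LiveBLAzer B/G FRET substrate for 2 hours at room temperature. Fluorescence intensity served as the p53 activation read-out.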

Assay [7] addresses Androgen receptor (Homo sapiens) (UniProt P10275). Nature of the assay: qHTS assay for small molecule antagonists of androgen receptor signaling (AID 588516; active means well fitted curve in the direction sought with a large enough effect in the signal ratio, with a control signal flat, not every such curve was filed as active; the % refers to the signal ratio; further: on the % scale 0 is the no-effect control and ±100 the full control effect). The method in brief: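 Antagonist mode: inhibition of R1881-stimulated (10 nM final) bla reporter in GeneBLAzer AR HEK 293 cells, 16 h at 37C, compounds titrated. IC50 and efficacy from Hill-equation fits of 405/460–530 nm FRET ratios.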

The target in assay [8] is Peroxisome proliferator-activated receptor gamma (Homo sapiens) (UniProt P37231). Nature of the assay: qHTS assay for small molecule agonists of peroxisome proliferator-activated receptor gamma signaling (AID 588536; active means well fitted curve in the direction sought with a large enough effect in the signal ratio, with a control signal flat, not every such curve was filed as active; the % refers to the signal ratio;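 further: 0% = DMSO basal wells and 100% = rosiglitazone at 2 µM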). The method in brief: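 This is an agonist-mode beta-lactamase reporter assay in HEK293 PPAR-gamma-UAS-bla cells with 1% charcoal/dextran FBS. Compound titrations ran 16 h at 37 C before CCF4 detection. EC50 and efficacy are Hill fits scaled to 2 uM rosiglitazone (100%) and DMSO basal.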

The target is the same in assay [9]. Nature of the assay: qHTS assay for small molecule antagonists of peroxisome proliferator-activated receptor gamma signaling (AID 588537; active means well fitted inhibition curve with a large enough effect in the signal ratio, with a control signal flat, not every such curve was filed as active; the % refers to the signal ratio;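 further: reporter cells co-stimulated with 50 nM rosiglitazone agonist during compound treatment; % of control where 0% means no effect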). Summed up: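 Antagonist-mode β-lactamase reporter screen run as a titration series. HEK293 PPARγ-UAS-bla cells are stimulated with rosiglitazone (50 nM final) for 16 h, then CCF4 is read at 460/530 nm. Data are scaled between DMSO and rosiglitazone and fitted to the Hill equation.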

In assay [10] the target is Vitamin D3 receptor (Homo sapiens) (UniProt P11473). The experiment in a line: qHTS assay for small molecule antagonists of vitamin D receptor signaling (AID 588541). The method in brief:
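Antagonist-mode beta-lactamase reporter assay: HEK293T VDR-UAS-bla cells were exposed to titrated compound alongside 1-alpha,25-dihydroxyvitamin D3 at 3 nM final for 16 h. Values were normalized to the 50 nM agonist control and DMSO basal, with IC50 and efficacy from Hill equation fits.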

Structures are written as SMILES. Several values for one entry are separate records, joined by “and”; a condition that tells them apart may be missing. Equal entries are not always repeated. Inconclusive results are not listed. A number with no mark means an inactive call. Activity calls are given as the source filed them. Unless noted, the call rests on the fitted dose curve.

Peroxisome proliferator-activated receptor gamma (Homo sapiens), sequence (P37231 whole entry, looked up): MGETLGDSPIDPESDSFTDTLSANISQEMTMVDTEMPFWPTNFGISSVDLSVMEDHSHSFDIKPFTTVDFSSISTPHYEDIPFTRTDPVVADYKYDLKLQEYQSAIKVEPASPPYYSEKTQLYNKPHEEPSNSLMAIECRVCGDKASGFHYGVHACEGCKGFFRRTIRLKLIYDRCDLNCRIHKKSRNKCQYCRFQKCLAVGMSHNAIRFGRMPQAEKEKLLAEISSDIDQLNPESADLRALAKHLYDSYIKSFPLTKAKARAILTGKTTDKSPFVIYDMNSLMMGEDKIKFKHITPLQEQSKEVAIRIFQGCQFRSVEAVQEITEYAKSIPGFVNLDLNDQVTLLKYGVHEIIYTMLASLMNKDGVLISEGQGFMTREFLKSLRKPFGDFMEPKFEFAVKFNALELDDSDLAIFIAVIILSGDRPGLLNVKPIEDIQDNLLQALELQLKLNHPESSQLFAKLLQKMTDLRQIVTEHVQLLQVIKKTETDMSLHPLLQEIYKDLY
Vitamin D3 receptor (Homo sapiens), sequence (P11473 whole entry, looked up): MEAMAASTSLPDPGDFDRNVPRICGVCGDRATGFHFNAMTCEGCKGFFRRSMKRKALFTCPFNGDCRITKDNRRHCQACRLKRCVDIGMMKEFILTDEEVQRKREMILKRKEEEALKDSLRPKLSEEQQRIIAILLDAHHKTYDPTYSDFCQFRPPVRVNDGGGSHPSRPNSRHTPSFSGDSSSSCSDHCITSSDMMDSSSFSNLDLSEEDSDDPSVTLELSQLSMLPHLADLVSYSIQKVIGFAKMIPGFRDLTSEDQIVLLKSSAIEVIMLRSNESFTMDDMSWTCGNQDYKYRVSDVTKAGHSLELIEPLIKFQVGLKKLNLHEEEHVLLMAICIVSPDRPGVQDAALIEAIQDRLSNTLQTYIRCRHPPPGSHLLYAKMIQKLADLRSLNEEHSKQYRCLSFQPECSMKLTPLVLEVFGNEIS
Thyroid hormone receptor beta (Homo sapiens), sequence (P10828 whole entry, looked up): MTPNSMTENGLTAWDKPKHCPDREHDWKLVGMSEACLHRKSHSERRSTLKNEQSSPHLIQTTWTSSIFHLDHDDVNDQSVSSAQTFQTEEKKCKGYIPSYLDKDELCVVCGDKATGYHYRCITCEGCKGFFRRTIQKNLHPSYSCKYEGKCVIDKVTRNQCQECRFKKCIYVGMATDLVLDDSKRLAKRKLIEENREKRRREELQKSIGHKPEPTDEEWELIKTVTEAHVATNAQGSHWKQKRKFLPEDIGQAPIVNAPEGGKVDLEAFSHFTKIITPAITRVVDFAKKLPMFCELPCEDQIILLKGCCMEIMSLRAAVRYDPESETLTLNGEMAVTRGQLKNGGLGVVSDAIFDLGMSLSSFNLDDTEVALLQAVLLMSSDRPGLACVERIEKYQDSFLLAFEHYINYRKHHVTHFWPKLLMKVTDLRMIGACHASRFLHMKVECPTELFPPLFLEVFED
Androgen receptor (Homo sapiens), sequence (P10275 whole entry, looked up): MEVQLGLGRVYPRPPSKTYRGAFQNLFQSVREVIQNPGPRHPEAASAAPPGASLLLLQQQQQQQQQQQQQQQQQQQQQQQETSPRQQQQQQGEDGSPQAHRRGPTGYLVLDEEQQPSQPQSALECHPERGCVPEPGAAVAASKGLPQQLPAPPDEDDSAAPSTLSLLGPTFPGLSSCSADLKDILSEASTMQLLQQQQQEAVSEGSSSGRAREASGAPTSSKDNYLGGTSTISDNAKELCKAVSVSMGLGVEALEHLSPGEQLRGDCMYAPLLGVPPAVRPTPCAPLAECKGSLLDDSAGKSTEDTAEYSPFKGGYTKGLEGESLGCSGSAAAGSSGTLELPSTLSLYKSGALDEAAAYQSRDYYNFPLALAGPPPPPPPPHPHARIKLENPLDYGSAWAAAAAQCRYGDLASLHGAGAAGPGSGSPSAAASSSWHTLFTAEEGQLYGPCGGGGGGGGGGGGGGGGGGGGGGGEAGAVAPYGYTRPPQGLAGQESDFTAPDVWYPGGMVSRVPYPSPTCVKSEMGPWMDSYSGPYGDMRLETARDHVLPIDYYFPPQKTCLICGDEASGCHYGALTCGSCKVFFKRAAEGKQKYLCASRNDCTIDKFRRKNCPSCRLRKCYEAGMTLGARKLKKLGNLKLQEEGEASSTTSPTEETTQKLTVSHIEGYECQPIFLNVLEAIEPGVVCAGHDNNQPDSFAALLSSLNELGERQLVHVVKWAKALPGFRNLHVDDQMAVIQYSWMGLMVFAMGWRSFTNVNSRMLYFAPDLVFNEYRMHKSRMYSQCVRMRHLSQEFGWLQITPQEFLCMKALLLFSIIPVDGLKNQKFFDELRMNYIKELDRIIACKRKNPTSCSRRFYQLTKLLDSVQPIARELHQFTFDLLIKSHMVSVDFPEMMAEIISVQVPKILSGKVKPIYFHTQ
Bile acid receptor (Homo sapiens), sequence (Q96RI1 whole entry, looked up): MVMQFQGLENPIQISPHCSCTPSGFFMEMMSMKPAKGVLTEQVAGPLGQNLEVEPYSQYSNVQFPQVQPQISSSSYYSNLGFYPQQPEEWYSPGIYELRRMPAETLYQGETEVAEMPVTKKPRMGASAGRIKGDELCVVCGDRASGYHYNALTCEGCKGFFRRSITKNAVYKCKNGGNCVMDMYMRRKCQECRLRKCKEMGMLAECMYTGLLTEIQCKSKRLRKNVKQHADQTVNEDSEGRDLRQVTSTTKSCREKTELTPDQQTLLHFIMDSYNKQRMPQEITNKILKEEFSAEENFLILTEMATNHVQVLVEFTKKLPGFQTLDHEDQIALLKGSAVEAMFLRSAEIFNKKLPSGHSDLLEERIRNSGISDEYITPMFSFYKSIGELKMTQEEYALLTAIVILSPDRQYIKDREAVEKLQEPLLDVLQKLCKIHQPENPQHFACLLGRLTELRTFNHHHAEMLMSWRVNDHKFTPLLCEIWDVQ

Regarding `Nc1c(N=Nc2ccc(S(=O)(=O)CCOS(=O)(=O)O)cc2)c(S(=O)(=O)O)cc2cc(S(=O)(=O)O)c(N=Nc3ccc(S(=O)(=O)CCOS(=O)(=O)O)cc3)c(O)c12`, the activation is 7.7% in [1] and -4.94% in [6]. For the same molecule, in assay [2], the Potency entry is “inactive”. In addition, in [3], the outcome was inactive. The activity change % (negative = inhibition) in [4] is -6.2%. In [5], the Potency was 30.6 µM (active).
In the case of `CNc1nc(=O)n(C2CCC(O)CC2)c(=O)n1C` (stereo unspecified), the call in assay [7] and in assay [8] was inactive. The Potency entry in assay [9] and in assay [10] was “inactive” in each case. In assay [4], the activity change % (negative = inhibition) is -13.9%. In assay [6], the activation was 1.92%.
Consider `CC(C)OC(=O)c1ccccc1C(=O)OC(C)C`, for which the Potency entry in assay [2], in [9] and in assay [10] was “inactive” in each case. Further, the result in [8] was inactive.
Take `C/C=C/C=C/CCCCCCCO`: the Potency result in assay [2] and in assay [9] was “inactive” throughout. In addition, the outcome in [3] was inactive. In addition, the activation in assay [6] is 7.24%.
Consider `CCCCOC(=O)c1ccccc1`, for which the results for the activation in assay [1] and in assay [6] were 0.383% and -4.18%, respectively. The result in assay [7] and in assay [3] was inactive. In addition, the Potency result in [10] and in assay [5] was “inactive” each time.
For `C=Cc1ccccc1Br`, the outcome in assay [7] and in assay [8] was inactive. Besides, the Potency entry in assay [2], in assay [10] and in assay [5] was “inactive” in each case. In [4], the activity change % (negative = inhibition) is -5.89%. Besides, the activation in assay [6] was -6.55%.
For the molecule `N[C@@H]1[C@@H](O)[C@H](O)[C@@H](CO)O[C@H]1O`, the activation in assay [1] was 9.13%; in assay [6], -3.01%. Besides, the molecule was classed as inactive in assay [7] and in [8]. Moreover, the Potency entry in [9] and in assay [10] was “inactive” each time.
On to `COC(=O)c1c(Cl)nn(C)c1S(=O)(=O)NC(=O)Nc1nc(OC)cc(OC)n1`, for which the activation in [1] is 5.65%; in assay [6], -0.555%. Besides, the result in assay [7], in assay [8] and in [3] was inactive. The Potency entry in assay [9] and in assay [10] was “inactive” each time.
As for `CCC(=O)OCCc1ccccc1`, the Potency entry in [2], in [10] and in [5] was “inactive” in each case. In addition, the activity change % (negative = inhibition) in [4] is -6.7%. The activation in assay [6] is -3.48%.
Turning to `CC(C)c1ccc2cc(C(C)C)ccc2c1`, in assay [1], the activation was -3.98%. The molecule was called inactive in [7] and in assay [3]. Moreover, the Potency result in [9] and in assay [10] was “inactive” in each case. For the same molecule, in assay [4], the activity change % (negative = inhibition) was -11%.
With `CNc1nc(=O)n(C2CCCCC2)c(=O)n1C`, the activation in assay [1] is -4.83%. Moreover, the molecule was called inactive in assay [7] and in [3]. Also, the Potency result in [9] and in assay [5] was “inactive” in each case.
As to `CC(C)c1ccc(C(C)C)cc1`, the Potency result in assay [2], in assay [10] and in [5] was “inactive” each time. The call in [8] and in [3] was inactive.
Regarding `CCCCCCCCCCCCCCCCCCN`, the activation in assay [1] is -9.22%; in [6], -1.5%. The outcome in [7] and in assay [3] was inactive. Also, the Potency result in assay [10] is “inactive”. For the same molecule, the activity change % (negative = inhibition) in [4] is 13%.
`O=C(c1ccc(Cl)cc1)c1ccc(Cl)cc1`: the activation in assay [1] is 19.9%; in [6] it was 1.92%. The molecule was classed as inactive in assay [7], in assay [8] and in [3]. The Potency entry in assay [9] and in [10] was “inactive” throughout.
Regarding `COC(=O)c1cccc(C(=O)OC)c1`, the figures for the activation in assay [1] and in [6] were -4.83% and 2.13%, respectively. Further, the outcome in assay [7] was inactive. In addition, the Potency result in [9] and in assay [10] was “inactive” in each case. Moreover, in [4], the activity change % (negative = inhibition) was 1.41%.
Take `Cn1c(=O)[nH]c(=O)n(C2CCC(O)CC2)c1=O` (stereo unspecified): the activation in assay [1] was 1.63%; in assay [6] it was 2.9%. Further, the result in assay [7] and in assay [3] was inactive. In [10], the Potency entry was “inactive”. Also, in assay [4], the activity change % (negative = inhibition) was 3.03%.
As for `CC(C)c1cccc(C(C)C)c1`, the Potency entry in assay [2], in assay [10] and in assay [5] was “inactive” each time. The activity change % (negative = inhibition) in assay [4] is -5.42%.
For the molecule `CCCCCCCCCCO`, the Potency entry in assay [2], in [9] and in [5] was “inactive” each time. The molecule was classed as inactive in assay [8] and in assay [3]. The activity change % (negative = inhibition) in [4] was 16.6% and -15.4%. Besides, the activation in assay [6] is 1.66% and 2.49%.
Consider `O=C(O)c1ccc(C(=O)O)c(C(=O)O)c1`, for which the activation in assay [1] was -3.3%. The result in assay [7] and in assay [8] was inactive. In addition, the Potency result in assay [9] was “inactive”. Besides, in assay [4], the activity change % (negative = inhibition) is 8.09%.
With `CCCCCCCC[Si](Cl)(Cl)Cl`, the figures for the activation in [1] and in [6] were 3.85% and 0.514%, respectively. The outcome in assay [7], in assay [8] and in assay [3] was inactive. Besides, the Potency result in [9] was “inactive”.
Consider `CCCCCCCCCCCCCCC(=O)OC`, for which the molecule was called inactive in assay [7], in assay [8] and in [3]. Besides, the Potency entry in [2], in [9] and in assay [5] was “inactive” throughout.
Regarding `CCCCNS(=O)(=O)c1ccccc1`, the Potency entry in assay [2], in assay [9] and in assay [10] was “inactive” in each case. Besides, the call in assay [8] and in assay [3] was inactive. The activity change % (negative = inhibition) in assay [4] is -5.57%. Besides, the activation in assay [6] is 0.183%.
As for `CC1(C)[C@@H](C=C(Cl)Cl)[C@@H]1C(=O)OCc1cccc(Oc2ccccc2)c1`, the figures for the activation in assay [1] and in assay [6] were -22.2% and -0.529%, respectively. The call in assay [7] was inactive. For the same molecule, in [10], the Potency result is “inactive”. The activity change % (negative = inhibition) in assay [4] is 5.01%.
In the case of `CCCCOC(=O)/C=C\C(=O)OCCCC`, the Potency entry in assay [2] and in assay [10] was “inactive” each time. In addition, the activity change % (negative = inhibition) in assay [4] was 17.7%. Besides, the activation in assay [6] was 5.06%.
As for `CCCCCCCCCCCCCc1ccccc1`, the Potency entry in assay [2], in assay [9] and in [10] was “inactive” in each case. Also, the call in [8] was inactive. Also, in [4], the activity change % (negative = inhibition) is 11.3%. Besides, the activation in assay [6] is 1.08%.
`CCCCN(CCCC)CCCC`: the Potency entry in assay [2] is “inactive”. Further, in [6], the activation is -3.01%.
As to `CCOC(=O)C1=NN(c2ccc(Cl)cc2Cl)C(C)(C(=O)OCC)C1` (stereo unspecified), the activation in [1] was -14.3%; in assay [6], -4.17%. The molecule was classed as inactive in assay [7] and in assay [3]. The Potency result in assay [10] and in [5] was “inactive” throughout.
Regarding `C=C[Si](OCCOC)(OCCOC)OCCOC`, the Potency entry in [2] and in assay [10] was “inactive” throughout. The molecule was called inactive in assay [8]. Further, in [6], the activation is -3.03%.
`Cc1ccc(S(=O)(=O)N=C=O)cc1`: the outcome in [8] and in assay [3] was inactive. Besides, the Potency entry in assay [9], in [10] and in assay [5] was “inactive” in each case. For the same molecule, the activation in assay [6] is -3.48%.
Turning to `CC/C=C\CCOC(=O)c1ccccc1O`, the call in assay [8] and in [3] was inactive. Further, the Potency entry in assay [10] and in assay [5] was “inactive” each time. For the same molecule, in assay [4], the activity change % (negative = inhibition) is 0.0454%. The activation in [6] was -5.63%.
